Bioassay records (PubChem)
Chronic BCR inh: qHTS Assay to Find Inhibitors of Chronic Active B-Cell Receptor Signaling. Potency, µM (series often up to 46.1 µM), for the others: at the highest dose activity change, negative = inhibition, usual class: inhibitors. 0.05% of 340,000 active. ABC-DLBCL IkBa-CBG/CBR reporter, luminescence ratio, 4 h; active means well fitted inhibition curve with a large enough effect in the signal ratio, with a control signal flat, not every such curve was filed as active; inconclusive means small, poorly fitted or top-dose-only effect, or effect the other way, or a change in a side signal; the % refers to the signal ratio;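 further: potency means the concentration at half of the fitted maximal effect; plate controls were basal doxycycline-induced cells for no effect and cells given 10 µM MG132 for full effect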
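Doxycycline induced both beetle luciferases in TMD8 lymphoma cells; IKK-driven degradation limits the IkappaBalpha-fused green signal, while red luminescence normalises for cell number and nonspecific effects. Compounds tested up to 46 uM, 4 hrs.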
IL1B secr inh: qHTS for Inhibitors of Inflammasome Signaling: IL-1-beta AlphaLISA Primary Screen. 4.7% of 360,000 active. THP-1 LPS/ATP IL-1B secretion, AlphaLISA, 16 h; hits give low values. activity change, % at 57.5 µM; in the data active means activity change below about -50%; inconclusive means mostly about -30% to -49%; further: on the % scale 0 is the no-effect control and ±100 the full control effect
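THP-1 cells pretreated 1 hr with compounds (up to 57.5 uM final), then stimulated with LPS (250 ng/mL final) plus ATP (1.25 mM final); secreted IL-1B measured by AlphaLISA after 16 hr, decreased signal indicating inhibition.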
DT40 TDP1 no CPT: qHTS for Inhibitors of human tyrosyl-DNA phosphodiesterase 1 (TDP1): qHTS in cells in absence of CPT; DT40 Tdp1-/- hTDP1 cells, no CPT, ATP luminescence, 48 h; Potency, µM (titrated, usually from 46.2 µM), for the others: at the top dose activity change, negative = growth inhibition, actives largely listed as inhibitors; 15% of 420,000 active; further: potency means the concentration at half of the fitted maximal effect; on the % scale 0 is the no-effect control and ±100 the full control effect; nearly all actives have a fitted effect of over 55% in size
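Compound effects on proliferation are scored in DT40 Tdp1-/-;hTDP1 cells in the absence of CPT. ATP levels (CellTiter-Glo luminescence) are recorded after a ≥48 hr, 37 °C incubation.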
SW480 rereplic: A quantitative high throughput screen for small molecules that induce DNA re-replication in SW480 colon adenocarcinoma cells; SW480 DNA re-replication, Hoechst DNA content imaging, 48 h; Potency, µM (titrated, usually from 46.1 µM), for inactives: top-dose re-replication activation, most hits filed as activators; 1.8% of 340,000 active; AID 624297, 2012; further: potency means the concentration at half of the fitted maximal effect; % of control where 0% means no effect; nearly all actives have a fitted effect of over 55% in size
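Cells (250 per well) received 23 nL compound or DMSO by pin tool and were kept 48 hr at 37 C, 5% CO2. Nuclei were then stained with Hoechst for 40 min and scanned for DNA content.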
MCF10A rerep: A quantitative high throughput screen for small molecules that induce DNA re-replication in MCF 10a normal breast cells | 2.9% of 350,000 active | AID 624296, 2012 | Potency, µM (doses to about 46.1 µM), inactives show at the highest dose activity, positive = re-replication, usual class: activators | MCF 10A DNA re-replication, Hoechst nuclear intensity, 48 h; further: potency means the concentration at half of the fitted maximal effect; % of control where 0% means no effect; nearly all actives have a fitted effect of over 50% in size
TDP1 cell CPT: qHTS for Inhibitors of human tyrosyl-DNA phosphodiesterase 1 (TDP1): qHTS in cells in presence of CPT | Potency, µM (highest dose often 46.2 µM), inactives show top-dose activity change, negative = growth inhibition, hits mostly inhibitors | AID 686979, 2013 | 12% of 420,000 active | chicken DT40 Tdp1-/-;hTDP1 cells + 20 nM CPT, ATP luminescence, 48 h; further: potency means the concentration at half of the fitted maximal effect; on the % scale 0 is the no-effect control and ±100 the full control effect; nearly all actives have a fitted effect of over 55% in size
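Cell growth measured by CellTiter-Glo luminescence after a minimum 48 h, 37 C compound exposure with 20 nM CPT in Tdp1-knockout DT40 cells stably expressing hTDP1, seeded 400/well; qHTS titration format.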
* marks the source's active call; other numbers are inactive results; ? = inconclusive; nt = not tested or not shown; [ ] = another dose, or the depositor's remark. In the library only some 19% were active in any assay of this set; here they are far more common. Unless noted, the call rests on the fitted dose curve; in most records, active means well fitted curve in the direction sought with a large enough effect; inconclusive means small, poorly fitted or top-dose-only effect, or another doubt; inactive means no such curve, though single readings can be large; an effect the other way counts as inactive or inconclusive.

SMILES | Chronic BCR inh | IL1B secr inh | DT40 TDP1 no CPT | SW480 rereplic | MCF10A rerep | TDP1 cell CPT
COc1ccc(C=C2C=C(C(C)(C)C)C(=O)C(C(C)(C)C)=C2)cc1OC | ? | -96* | 7.3µM* | ? | 21µM* | ?
Cc1ccc(Cl)cc1N1CCN(C(=O)Cn2nc(C)n3c(cc4sccc43)c2=O)CC1 | nt | nt | 21µM* | nt | nt | 18µM*
COc1ccc(Br)cc1CNC(=O)CN1C(=O)CSc2ccc(S(=O)(=O)N3CCOCC3)cc21 | -6% | nt | ? | nt | nt | ?
Cc1ccccc1C(=O)Nc1cccc(-c2nnc(SCC(=O)NCc3ccco3)n2C)c1 | nt | nt | -28% | nt | nt | -28%
O=S1(=O)CC(N2CCCC2)CN1CCc1ccccc1 (configuration not stated) | nt | -18 | -9% | nt | nt | -20%
CN1c2ccccc2-c2nc3ccccc3n2C1c1ccccn1 (configuration not stated) | 9% | -7 | 16µM* | 8% | ? | 16µM*
CCNC(=O)c1cc2c(=O)n3cccc(C)c3nc2n(CCc2ccccc2)c1=N | 0% | 13 | 13µM* | ? | ? | ?
COCCCN1C(=O)C(=O)/C(=C(/O)c2ccc(S(=O)(=O)N3CCOCC3)cc2)C1c1cccc(Cl)c1 (configuration not stated) | -4% | 10 | -1% | -6% | -9% | 10%
CCCCC1(c2ccc(F)cc2)NC(=O)N(CC(=O)N2CCN(C(=O)c3ccco3)CC2)C1=O (configuration not stated) | 0% | 17 | -21% | -5% | 3% | -19%
Cc1cnc(SCc2ccccn2)nc1C1CCCN(C(=O)c2cc3ccccc3oc2=O)C1 (configuration not stated) | nt | nt | 21µM* | nt | nt | 16µM*
COc1ccc(NC(=O)N2CCC3(CC2)CCN(C(=O)c2cnccn2)CC3)cc1 | nt | nt | -24% | nt | nt | 7%
Cc1ccc(S(=O)(=O)N2CCCC(c3nc4c(nnn4Cc4ccc(OC(F)(F)F)cc4)c(=O)[nH]3)C2)cc1 (configuration not stated) | nt | nt | -13% | nt | nt | -6%
COc1cc(OC)cc(-c2nc3nc(C)c(CCC(=O)Nc4ccc(C)c(C)c4)c(C)n3n2)c1 | nt | nt | -2% | nt | nt | 11%
C=CCn1c(SCC#N)nc2cc(Cl)ccc2c1=O | nt | nt | 13µM* | nt | nt | ?
COc1cc(OC)c(OC)cc1CN1CCOc2ccc(CN3C[C@@H](C)O[C@@H](C)C3)cc2C1 | nt | nt | ? | nt | nt | -19%[9.04 µM]
Cc1cc(C(=O)OC(C)C(=O)NC2CCCCC2C)c2ccccc2n1 (configuration not stated) | nt | 32 | -25% | nt | nt | -25%
COCCCn1c(SCC(=O)NC(C)C)nnc1-c1ccccc1 | 2% | -6 | 23µM* | -8% | 1% | ?
Cc1ccc(C)c(N(CC(=O)NC2CCCC2)C(=O)c2cc3cc4cccc(C)c4nc3s2)c1 | ? | -14 | ? | -10% | -11% | ?
COc1ccc(Oc2ncc3nc(CCc4ccccc4)c(=O)n(C[C@H]4CCCO4)c3n2)cc1 | nt | nt | -12% | nt | nt | ?
COc1ccc(-c2csc(C(NC(C)=O)c3cccc(F)c3)n2)cc1 (configuration not stated) | nt | -10 | 16µM* | nt | nt | ?
O=C(Nc1nnc(Cc2ccccc2F)s1)Nc1ccccc1F | ? | 23 | -21% | ? | 1% | ?
C=CCn1c(SCc2ccc(Br)cc2F)nc2cc(C(=O)O)ccc2c1=O | ? | 10 | -16% | -1% | ? | -1%
COc1ccc(CCC(=O)NNC(=O)c2ccc(OC)cc2)cc1 | -6% | 18 | -7% | 8% | 3% | -24%
CCOC(=O)N1CCC(N2CCCC(C(=O)c3ccc4cc(OC)ccc4c3)C2)CC1 (configuration not stated) | ? | -162* | 15µM* | ? | 0% | 23µM*
COc1ccc(-n2ccnc2SCC(=O)c2c(N)n(C3CC3)c(=O)[nH]c2=O)cc1 | nt | 14 | 1% | nt | nt | -6%
SMILES | Chronic BCR inh | IL1B secr inh | DT40 TDP1 no CPT | SW480 rereplic | MCF10A rerep | TDP1 cell CPT
Cc1ccc(N(Cc2cccs2)C(=O)COc2cccc(C)c2)cc1 | nt | nt | 23µM* | nt | nt | ?
CC(NC(=S)Nc1cccc(C(F)(F)F)c1)C(C)(C)C (configuration not stated) | ? | -81* | 16µM* | ? | 3% | ?
Cc1ccc(CNC(=O)CCS(=O)(=O)c2ccc3c(c2)CC(C)N3C(=O)C2CC2)cc1 (configuration not stated) | -10% | 20 | 5.8µM* | ? | 10µM* | 7.3µM*
CCC(C)c1ccccc1NC(=O)C(C)OC(=O)c1ccco1 (configuration not stated) | -7% | 12 | -1% | -6% | -2% | 14%
COc1ccc(C2=Cc3ccccc3C(CC(=O)C3CC3)N2c2ccc(-c3cc(OC)c(OC)c(OC)c3)cc2)cc1 (configuration not stated) | nt | 16 | -6% | nt | nt | -11%
CC(O)c1ccc(Oc2cnccn2)cc1 (configuration not stated) | 0% | 54 | 23% | -6% | 0% | -7%
CC(C)NC(=O)c1ccccc1NS(=O)(=O)c1ccc(Br)s1 | 7% | 21 | 21µM* | 0% | ? | ?
CCN(CCCNC(=O)c1nn(-c2ccc(OC)c(Cl)c2)c(=O)c2c1c1ccccc1n2C)c1ccccc1 | nt | nt | -9% | nt | nt | -8%
COc1ccc(-c2csc(C(NC(C)=O)c3cccc(OC)c3)n2)cc1 (configuration not stated) | nt | 22 | ? | nt | nt | ?
CCCCCCCCCC[n+]1ccc(/C=C/c2ccc(N(C)C)cc2)c2ccccc21 | nt | nt | 0.32µM* | nt | nt | 0.35µM*
Cc1cccc(N2CCN(C(=O)C3CC(=O)N(C4CCCC4)C3)CC2)c1C (configuration not stated) | -3% | -2 | 23µM* | 6% | 6% | 18µM*
CC(=O)Oc1ccc2occ(-c3ccccc3)c2c1 | -1% | 12 | ? | 5% | 0% | -23%
CN(C)C(=O)c1ccc(-c2cc3onc(-c4ccccc4)c3c(=O)n2C)cc1 | ? | 8 | 16µM* | -4% | 11% | ?
NC(=O)c1c(N)[nH]c(C(=O)c2ccccc2)c1-c1ccccc1Br | nt | 26 | 18µM* | nt | nt | ?
